The nature of assay [1]: ATG_CRE_CIS: Attagene CIS-FACTORIAL HepG2 Assay for human cAMP Responsive Element (CRE) binding protein 3 (AID 2282926). Particulars: HepG2 CRE cis-reporter, Attagene multiplexed mRNA; actives raise or lower the signal. An outline of the steps: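 HepG2 cells transiently transfected with a multiplexed reporter library (CRE-driven unit among them) were dosed for 24 h. Reporter mRNA was quantified by RT-PCR, fluorescent labelling, HpaI digestion and capillary electrophoresis, with bidirectional fitting against DMSO baseline.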

The target in assay [2] is CCAAT/enhancer-binding protein beta (Homo sapiens) (UniProt P17676). Description: ATG_C_EBP_CIS: Attagene CIS-FACTORIAL HepG2 Assay for human CCAAT/Enhancer Binding Protein (C/EBP) beta (AID 2282927). Particulars: HepG2 Attagene cis-factorial transcription factor reporter; actives raise or lower the signal. An outline of the steps:
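HepG2, transient MRTU transfection, 24 h treatment. RT-PCR plus CE fluorescence; DMSO negative control, bidirectional fit.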

Assay [3] can be described thus: ATG_CMV_CIS: Attagene CIS-FACTORIAL HepG2 Assay for human CMV (Internal Marker) (AID 2282928).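 Also: endpoint acts as a background internal control marker rather than a target.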 Conditions: HepG2 CMV promoter reporter, transcription factor profiling; actives raise or lower the signal. The method in brief: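 HepG2 cells transiently transfected with multiple cis-regulated reporter units; 24 h compound exposure. Reporter mRNA quantified by RT-PCR, 6-FAM primer-extension labeling, HpaI digestion and capillary electrophoresis; bidirectional fitting against DMSO baseline.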

A short description of assay [4]: ATG_DR4_LXR_CIS: Attagene CIS-FACTORIAL HepG2 Assay for human Liver X Receptor (LXR), DR4 submotif (AID 2282929). Particulars: HepG2 Attagene DR4 cis-reporter, mRNA transcription; actives raise or lower the signal. An outline of the steps: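 HepG2 cells transiently transfected with cis-promoter-driven multiplexed reporter units (DR4 element) were dosed for 24 h. Reporter mRNA was quantified by RT-PCR, fluorescent primer extension, HpaI digestion and capillary electrophoresis; bidirectional fitting versus DMSO baseline.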

The target in assay [5] is Aryl hydrocarbon receptor (Homo sapiens) (UniProt P35869). Description: ATG_Ahr_CIS: Attagene CIS-FACTORIAL HepG2 Assay for human Aryl Hydrocarbon Receptor (Ahr) (AID 2282930). Particulars: HepG2 AhR cis-factorial reporter transcription; actives raise or lower the signal. An outline of the steps:
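Endogenous factor activity is tracked through cis-promoter reporter units transfected into HepG2 cells. Transcript levels at 24 h are read by fluorescent RT-PCR and capillary electrophoresis, with activity in either direction scored relative to DMSO.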

Assay [6] in a line: ATG_AP_1_CIS: Attagene CIS-FACTORIAL HepG2 Assay for human Activator Protein 1 (AP-1) (AID 2282931). Particulars: HepG2 Attagene cis-factorial AP-1 reporter mRNA; actives raise or lower the signal. The method in brief: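 HepG2 cells transiently transfected with cis-element-driven multiplex reporter units; 24 h compound exposure. Reporter mRNA quantified by RT-PCR, FAM-labelled fragments resolved by capillary electrophoresis; bidirectional fit versus DMSO baseline.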

A short description of assay [7]: ATG_AP_2_CIS: Attagene CIS-FACTORIAL HepG2 Assay for human Activator Protein 2 (AP-2) (AID 2282932). Conditions: HepG2 AP-2 cis-reporter, Attagene transcription factor profiling; actives raise or lower the signal. An outline of the steps:
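Multiplexed mRNA reporter assay in HepG2: cis-regulated units report endogenous factor activity after 24 h treatment. Fluorescence from capillary electrophoresis of RT-PCR products gives the signal, with DMSO as baseline.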

Assay [8] is described as follows: ATG_BRE_CIS: Attagene CIS-FACTORIAL HepG2 Assay for human Bone Morphogenetic Protein (BMP) Response Element (BRE) (AID 2282933). Conditions: HepG2 BMP response element reporter, Attagene transcription factor profiling; actives raise or lower the signal. The method in brief:
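Endogenous transcription factor activity at a BMP response element was monitored in transfected HepG2 cells 24 h after dosing. Fluorescent RT-PCR products were resolved by capillary electrophoresis, and activity was fitted in both directions versus DMSO.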

Assay [9] deals with Retinoic acid receptor alpha (Homo sapiens) (UniProt P10276). Description: ATG_DR5_RAR_CIS: Attagene CIS-FACTORIAL HepG2 Assay for human Retinoic Acid Receptor Alpha (RARE), DR5 submotif (AID 2282934).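 As to AC50: reporter responds to endogenous RAR alpha beta and gamma in HepG2 not RARA alone.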 Particulars: HepG2 Attagene cis-factorial RARE DR5 reporter, mRNA; actives raise or lower the signal. An outline of the steps:
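After 24 h of chemical exposure, transiently transfected HepG2 cells were lysed for total RNA; the DR5-regulated reporter transcript was quantified via RT-PCR and capillary electrophoresis, with activity fitted bidirectionally against DMSO.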

The target of assay [10] is Transcription factor E2F1 (Homo sapiens) (UniProt Q01094). Put plainly: ATG_E2F_CIS: Attagene CIS-FACTORIAL HepG2 Assay for human E2F Transcription Factor 1 (AID 2282935). Conditions: HepG2 Attagene cis-reporter, E2F reporter RNA transcripts; actives raise or lower the signal. The method in brief:
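Measures reporter transcript levels via RT-PCR with capillary electrophoresis detection in HepG2 cells harboring cis-regulated reporter units; 24 h post-dose; bidirectional curve fitting with DMSO as baseline.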

A short description of assay [11]: ATG_E_Box_CIS: Attagene CIS-FACTORIAL HepG2 Assay for human Enhancer Box (E-box) (AID 2282936). Conditions: HepG2 E-box cis-reporter transcription, actives raise or lower the signal. An outline of the steps:
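First, HepG2 cells receive multiple cis-regulated reporter constructs by transient transfection. Next, chemicals are applied for 24 h. Finally, reporter mRNA is quantified via RT-PCR and capillary electrophoresis, with DMSO as baseline.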

Assay [12] can be described thus: ATG_M_61_CIS: Attagene CIS-FACTORIAL HepG2 Assay for M61 Transcription Factor (Internal Marker) (AID 2282937). Conditions: HepG2 Attagene CIS-FACTORIAL M61 internal marker reporter; actives raise or lower the signal. The method in brief: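 HepG2 cells transiently transfected with cis-element-driven multiple reporter transcription units, dosed for 24 h. Reporter mRNA measured by RT-PCR, 6-FAM primer-extension labelling, HpaI digestion and capillary electrophoresis; bidirectional fit versus DMSO baseline.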

Assay [13] in a line: ATG_EGR_CIS: Attagene CIS-FACTORIAL HepG2 Assay for human Early Growth Response 1 (EGR1) (AID 2282938). Conditions: HepG2 Attagene CIS-FACTORIAL EGR reporter mRNA; actives raise or lower the signal. The method in brief: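 HepG2 cells transiently transfected with cis-promoter-driven multiplexed reporter transcription units; reporter mRNA measured 24 h after compound dosing by RT-PCR, 6-FAM primer extension, HpaI digestion and capillary electrophoresis. Bidirectional fit versus DMSO baseline.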

Assay [14] is described as follows: ATG_M_19_CIS: Attagene CIS-FACTORIAL HepG2 Assay for M19 Transcription Factor (Internal Marker) (AID 2282939). Conditions: HepG2 Attagene CIS-FACTORIAL M19 internal marker reporter; actives raise or lower the signal. An outline of the steps:
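Background-control endpoint from a multiplexed HepG2 reporter panel. Cells carrying cis-regulated reporter constructs are treated 24 h, then reporter transcripts are amplified, fluorescently labelled and sized by capillary electrophoresis. DMSO defines baseline.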

A short description of assay [15]: ATG_ERE_CIS: Attagene CIS-FACTORIAL HepG2 Assay for Estrogen Response Element (ERE) (AID 2282940). Conditions: HepG2 ERE cis-reporter, Attagene RNA transcript; actives raise or lower the signal. An outline of the steps:
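Cells used were human hepatoma HepG2, transfected with multiple reporter transcription units under cis-regulatory promoters. Reporter mRNA, read 24 h post-dosing via fluorescent RT-PCR products on capillary electrophoresis, was fitted bidirectionally relative to DMSO.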

The nature of assay [16]: ATG_Ets_CIS: Attagene CIS-FACTORIAL HepG2 Assay for human Erythroblast Transformation Specific (ETS) (AID 2282941). Particulars: HepG2 ETS cis-reporter transcription, actives raise or lower the signal. The method in brief: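 HepG2 cells transiently transfected with cis-promoter reporter transcription units were dosed for 24 h; reporter mRNA was measured by RT-PCR, 6-FAM primer extension, HpaI digestion and capillary electrophoresis, with bidirectional fitting against DMSO baseline.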

The target of assay [17] is Hepatocyte nuclear factor 3-beta (Homo sapiens) (UniProt Q9Y261). Description: ATG_FoxA2_CIS: Attagene CIS-FACTORIAL HepG2 Assay for human Forkhead box A2 (FOXA2) (AID 2282942). Particulars: HepG2 cis-reporter transcription factor activity, 24 h; actives raise or lower the signal. The method in brief: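 HepG2 cells transiently transfected with multiple cis-regulated reporter transcription units, dosed for 24 h. Reporter mRNA measured by RT-PCR, 6-FAM labelling, HpaI digestion and capillary electrophoresis; bidirectional fitting against DMSO baseline.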
Sequence of Hepatocyte nuclear factor 3-beta (Homo sapiens) (Q9Y261 whole entry, looked up): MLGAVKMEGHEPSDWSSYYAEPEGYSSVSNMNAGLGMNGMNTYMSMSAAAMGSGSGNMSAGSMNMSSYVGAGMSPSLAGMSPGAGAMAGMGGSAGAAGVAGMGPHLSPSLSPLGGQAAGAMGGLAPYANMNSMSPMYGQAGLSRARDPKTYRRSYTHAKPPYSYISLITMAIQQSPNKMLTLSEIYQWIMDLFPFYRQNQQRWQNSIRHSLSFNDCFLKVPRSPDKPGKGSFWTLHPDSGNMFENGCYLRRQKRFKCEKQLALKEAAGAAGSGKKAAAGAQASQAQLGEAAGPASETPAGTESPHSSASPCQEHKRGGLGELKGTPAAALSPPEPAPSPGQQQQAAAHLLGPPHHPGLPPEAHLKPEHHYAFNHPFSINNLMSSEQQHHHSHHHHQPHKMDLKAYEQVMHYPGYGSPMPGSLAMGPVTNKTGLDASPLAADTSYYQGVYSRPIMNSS

Assay [18] can be described thus: ATG_FoxO_CIS: Attagene CIS-FACTORIAL HepG2 Assay for human Forkhead box O (FoxO) (AID 2282943). Conditions: HepG2 Attagene cis-reporter, FoxO element, mRNA; actives raise or lower the signal. The method in brief:
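Transfected HepG2 reporter cells exposed to test chemical for 24 h; reporter RNA measured by reverse transcription, PCR and fluorescent capillary electrophoresis; curves fitted for increases and decreases against DMSO.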

Assay [19] in a line: ATG_GATA_CIS: Attagene CIS-FACTORIAL HepG2 Assay for human GATA Binding Protein (AID 2282944). Particulars: HepG2 GATA cis-element reporter, Attagene multiplex mRNA; actives raise or lower the signal. The method in brief: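 Endogenous transcription factor activity was captured through cis-promoter-driven reporters in transfected HepG2 cells. After 24 h exposure, reporter transcripts were quantified by RT-PCR with fluorescent capillary electrophoresis, and responses fitted both directions against DMSO.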

Assay [20] can be described thus: ATG_GLI_CIS: Attagene CIS-FACTORIAL HepG2 Assay for human Zinc Finger Protein GLI1 (AID 2282945). Particulars: HepG2, Attagene cis-factorial reporter mRNA, GLI element; actives raise or lower the signal. An outline of the steps: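 Transiently transfected HepG2 cells report endogenous transcription factor activity via cis-element-driven reporter units. After 24 h compound exposure, reporter mRNA was measured by RT-PCR with capillary electrophoresis; bidirectional fitting against DMSO baseline.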

The structures appear in SMILES notation. The source made the active and inactive calls. The calls were made as follows: active = hit-call score of the fitted dose curve at least 0.9, where 1 is the maximum; inactive = score below 0.9.

Sequence of Aryl hydrocarbon receptor (Homo sapiens) (P35869 whole entry, looked up): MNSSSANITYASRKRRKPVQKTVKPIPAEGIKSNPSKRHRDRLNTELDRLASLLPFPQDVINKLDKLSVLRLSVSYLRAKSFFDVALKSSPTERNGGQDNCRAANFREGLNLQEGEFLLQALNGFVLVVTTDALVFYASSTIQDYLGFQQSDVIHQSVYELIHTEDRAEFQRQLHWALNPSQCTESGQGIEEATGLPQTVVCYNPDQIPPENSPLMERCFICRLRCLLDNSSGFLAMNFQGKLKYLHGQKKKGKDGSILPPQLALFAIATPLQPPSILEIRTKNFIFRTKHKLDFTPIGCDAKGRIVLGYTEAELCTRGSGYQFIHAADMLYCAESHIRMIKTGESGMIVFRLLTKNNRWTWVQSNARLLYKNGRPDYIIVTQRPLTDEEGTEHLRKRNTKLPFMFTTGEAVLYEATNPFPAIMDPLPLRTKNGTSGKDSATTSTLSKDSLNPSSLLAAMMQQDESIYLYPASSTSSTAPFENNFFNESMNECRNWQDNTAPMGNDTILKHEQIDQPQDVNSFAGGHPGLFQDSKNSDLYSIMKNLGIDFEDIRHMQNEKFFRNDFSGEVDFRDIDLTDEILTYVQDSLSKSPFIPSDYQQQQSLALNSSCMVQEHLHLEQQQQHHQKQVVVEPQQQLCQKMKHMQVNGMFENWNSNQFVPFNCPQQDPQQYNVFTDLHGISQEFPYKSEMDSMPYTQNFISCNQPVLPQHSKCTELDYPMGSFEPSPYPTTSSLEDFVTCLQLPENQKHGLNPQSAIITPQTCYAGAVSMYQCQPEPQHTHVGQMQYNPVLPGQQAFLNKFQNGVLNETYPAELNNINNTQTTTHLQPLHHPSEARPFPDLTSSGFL
Sequence of Retinoic acid receptor alpha (Homo sapiens) (P10276 whole entry, looked up): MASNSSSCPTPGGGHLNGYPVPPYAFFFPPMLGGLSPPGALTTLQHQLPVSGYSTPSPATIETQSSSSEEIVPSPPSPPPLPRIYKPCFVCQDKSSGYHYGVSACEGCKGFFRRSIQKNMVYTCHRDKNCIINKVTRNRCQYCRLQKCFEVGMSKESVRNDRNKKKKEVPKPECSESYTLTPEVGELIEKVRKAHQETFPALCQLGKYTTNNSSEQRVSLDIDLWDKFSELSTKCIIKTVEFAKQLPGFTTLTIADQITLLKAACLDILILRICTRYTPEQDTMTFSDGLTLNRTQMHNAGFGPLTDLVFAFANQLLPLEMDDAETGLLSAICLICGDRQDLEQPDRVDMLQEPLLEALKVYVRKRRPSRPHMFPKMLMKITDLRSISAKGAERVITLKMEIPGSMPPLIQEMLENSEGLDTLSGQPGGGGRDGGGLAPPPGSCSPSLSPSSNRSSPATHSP
Sequence of Transcription factor E2F1 (Homo sapiens) (Q01094 whole entry, looked up): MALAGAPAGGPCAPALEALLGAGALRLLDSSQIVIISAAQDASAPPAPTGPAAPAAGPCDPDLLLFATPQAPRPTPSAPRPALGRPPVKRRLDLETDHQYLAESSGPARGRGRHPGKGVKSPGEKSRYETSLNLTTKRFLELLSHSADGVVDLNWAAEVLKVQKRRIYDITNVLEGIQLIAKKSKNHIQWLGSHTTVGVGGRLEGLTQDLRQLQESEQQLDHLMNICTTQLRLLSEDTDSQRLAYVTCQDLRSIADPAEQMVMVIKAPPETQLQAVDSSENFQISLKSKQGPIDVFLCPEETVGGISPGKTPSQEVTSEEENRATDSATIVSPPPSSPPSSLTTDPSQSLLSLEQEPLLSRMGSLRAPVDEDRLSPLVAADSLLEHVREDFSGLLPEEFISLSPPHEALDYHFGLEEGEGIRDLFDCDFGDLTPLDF
Sequence of CCAAT/enhancer-binding protein beta (Homo sapiens) (P17676 whole entry, looked up): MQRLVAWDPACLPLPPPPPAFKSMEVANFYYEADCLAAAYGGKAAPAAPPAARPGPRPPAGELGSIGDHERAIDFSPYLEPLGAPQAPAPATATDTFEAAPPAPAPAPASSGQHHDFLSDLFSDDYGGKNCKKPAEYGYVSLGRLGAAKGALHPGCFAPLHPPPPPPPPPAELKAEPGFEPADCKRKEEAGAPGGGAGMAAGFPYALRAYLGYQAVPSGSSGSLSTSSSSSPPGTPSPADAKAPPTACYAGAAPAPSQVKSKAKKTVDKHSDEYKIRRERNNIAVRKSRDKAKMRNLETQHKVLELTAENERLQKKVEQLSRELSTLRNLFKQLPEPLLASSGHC

For `CCCC(=O)OCc1ccccc1`, the molecule was called inactive in [1], in assay [2], in [3], in assay [4], in assay [5] and in [6]. For the same molecule, the call in assay [7], in [8], in [9], in assay [10], in [11] and in assay [12] was inactive. Moreover, the outcome in assay [13], in assay [14], in assay [15], in assay [16], in assay [17] and in assay [18] was inactive. Besides, the molecule was classed as inactive in assay [19] and in assay [20].

In general, AC50 refers to the concentration giving half of the maximal activity seen. Consider `c1ccc2c(c1)ccc1ncccc12`, for which the molecule was called inactive in [1], in assay [2], in [4], in assay [6], in [10] and in assay [11]. For the same molecule, the result in assay [12], in assay [13], in assay [14], in assay [15], in [16] and in assay [17] was inactive. Also, the call in assay [18], in assay [19] and in [20] was inactive. In addition, the AC50 in [3] was 19.2 µM (active); in [5], 7.77 µM (active); in assay [7] it was 178 µM (active); in assay [8], 76.4 µM (active); in [9] it was 58 µM (active).

`CCOC(=O)Cc1cccc2ccccc12`: the molecule was called inactive in assay [1], in assay [2], in assay [3], in [4], in [5] and in assay [6]. Moreover, the molecule was called inactive in assay [7], in assay [8], in assay [10], in assay [11], in assay [12] and in [13]. The result in assay [14], in [15], in assay [16], in [17], in [18] and in assay [19] was inactive. In assay [20], the outcome was inactive. Further, the AC50 in [9] was 39.5 µM (active).

Consider `Cc1cc(O)c(Cl)c(C)c1Cl`, for which the molecule was called inactive in [1], in assay [2], in assay [4], in [5], in assay [6] and in assay [7]. Moreover, the call in [8], in [9], in assay [10], in assay [11], in assay [12] and in [13] was inactive. In addition, the molecule was called inactive in assay [14], in assay [16], in assay [17], in assay [18], in [19] and in [20]. Also, the AC50 in assay [3] is 23.9 µM (active); in assay [15], 28.3 µM (active).

Regarding `[Cl][In]([Cl])[Cl]`, the outcome in assay [1], in assay [2], in assay [3], in [4], in [5] and in assay [6] was inactive. Further, the outcome in [7], in assay [8], in assay [9], in assay [10], in assay [11] and in [12] was inactive. Moreover, the molecule was called inactive in assay [13], in assay [14], in assay [16], in assay [17], in assay [18] and in [19]. In addition, the call in assay [20] was inactive. Also, in assay [15], the AC50 was 163 µM (active).

Turning to `O=C(C(Cl)Cl)N1CCOC12CCCCC2`, the outcome in assay [1], in assay [2], in assay [3], in assay [5], in assay [7] and in assay [8] was inactive. Also, the molecule was classed as inactive in assay [9], in assay [10], in assay [11], in assay [12], in assay [14] and in assay [15]. In addition, the call in assay [16], in assay [17], in [18], in assay [19] and in [20] was inactive. The AC50 is 12 µM (active) in assay [4], 69.1 µM (active) in assay [6] and 19.3 µM (active) in assay [13].

Consider `c1ccc2c(c1)ccc1cc3c(ccc4ccccc43)cc12`, for which the result in [1], in assay [2], in assay [3], in [4], in assay [6] and in [7] was inactive. The result in [8], in [9], in assay [10], in assay [11], in [12] and in [13] was inactive. Moreover, the molecule was called inactive in assay [14], in assay [16], in [18], in assay [19] and in [20]. In addition, the AC50 is 0.0244 µM (active) in assay [5], 0.18 µM (active) in assay [15] and 0.0767 µM (active) in [17].
